Experimental data reported in PubChem BioAssay (Tox21).
A number with no mark means an inactive call. A call without a number means that no potency is given here. The source made the active and inactive calls. Calls follow the shape of the dose curve; as a rule, active = well fitted activation curve with a large enough effect in the repeat runs; inconclusive = weak or mixed curves; inactive = flat fitted curve, though single readings scatter.

molecular target: KiSS-1 receptor (Homo sapiens) (UniProt Q969F8); assay: Human kisspeptin (KISS1R) small molecule agonists, calcium flux assay in KISS1R-HEK293 cells (AID 1920064); details: KISS1R-HEK293, calcium flux fluorescence, agonist; series mostly up to 76.8 µM
Source text: National Center for Advancing Translational Sciences [NCATS]
Division of Preclinical Innovation [DPI]
U.S. Environmental Protection Agency [EPA]
National Institutes of Environmental Health Sciences [NIEHS]
National Toxicology Program [NTP]
U.S. Food and Drug Administration [FDA]
Kisspeptin and its receptor KISS1R play key roles in mammalian reproduction due to their involvement in the onset of puberty and control of the hypothalamic-pituitary-gonadal axis such as regulates GnRH release from the hypothalamus. The kisspeptin/KISS1R system also plays a direct role in peripheral organs (including the ovary, testis, uterus, and placenta) and is implicated in reproductive diseases such as miscarriage and polycystic ovary syndrome (PCOS). Abnormal KISS1R activity is associated with abnormal puberty, infertility, endometriosis, and hormone-dependent tumors. The KISS1 receptor (KISS1R, also called GPR54), a G-protein-coupled receptor (GPCR), acts (through phospholipase C) to increase intracellular inositol trisphosphate and then release intracellular calcium stores. Cell-based KISS1R-HEK293 assay is using HEK293 cells that have been genetically engineered to express the human KISS1R, which activity can be measured by calcium signaling. A compound/drug can activate (agonist) KISS1R that can be monitored by levels of intracellular calcium.
KISS1R-HEK293 cells developed by Codex Corp contain human KISS1R gene, which was stably integrated into HEK 293 cells. The compound activation can be detected by fluorescence intensity via calcium flux assay. This cell line has been used to screen the Tox21 10K compound library to identify agonists of KISS1R.
KISS1R-Hek293 cells were dispensed at 1500 cells/4uL/well in 1536-well black wall/clear bottom plates using a multidrop dispenser. After the assay plates were incubated at a 37 C/5% CO2 incubator for 18 hours, 4 microL of Calcium Dye Solution was added to each well. The plates were incubated at 37 C for 1 hour. And then 23 nL of compounds dissolved in DMSO, positive controls, or DMSO only was transferred to the assay plate by a pin tool station. The fluorescence intensity in the plates was measured using FDSS 7000EX kinetic plate reader with a filter set of Ex/Em=480/540 for 3 min at 1 sec intervals. Each test compound was measured at 15 concentrations and in triplicates.

Sequence of KiSS-1 receptor (Homo sapiens) (Q969F8 whole entry, looked up): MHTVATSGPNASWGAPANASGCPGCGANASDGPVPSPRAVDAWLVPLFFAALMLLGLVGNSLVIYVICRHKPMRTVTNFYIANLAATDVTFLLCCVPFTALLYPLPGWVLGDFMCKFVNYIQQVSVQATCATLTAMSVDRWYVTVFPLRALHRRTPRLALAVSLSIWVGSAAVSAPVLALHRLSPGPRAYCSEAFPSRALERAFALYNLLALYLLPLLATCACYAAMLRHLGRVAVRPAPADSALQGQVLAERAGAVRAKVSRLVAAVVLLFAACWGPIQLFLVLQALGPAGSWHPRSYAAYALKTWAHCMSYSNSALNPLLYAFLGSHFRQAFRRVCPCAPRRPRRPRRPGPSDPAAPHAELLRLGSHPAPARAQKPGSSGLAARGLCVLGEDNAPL

Structure (SMILES) | Potency | activation
CCOc1ccc(Cc2nccc3cc(OCC)c(OCC)cc23)cc1OCC | inactive | –
CCCC/C=C\CCCCCCCCCC=O | inactive | –
COCCOCCOCCOCCOCCO | inactive | –
C=CC(C)(O)CC/C=C(/C)CCC=C(C)C (stereo not given) | inactive | –
O=CC1CC=CCC1 (stereo not given) | inactive | –
c1ccc2c(c1)ccc1ncccc12 | inactive | –
O=[N+]([O-])c1ccccc1Nc1ccccc1 | inactive | –
CCCN1C=CN(C)C1 | inactive | –
CCCCN(CCO)CCO | inactive | –
NC(=O)c1ccccc1N | inactive | –
Cc1cccc(S(=O)(=O)O)c1C | inactive | –
CCCCC(CC)COC(=O)CC(C(=O)OCC(CC)CCCC)S(=O)(=O)O (stereo not given) | inactive | –
CNC(=O)Nc1ccc(Cl)c(Cl)c1 | inactive | –
CN(C(=O)c1c(O)c2ccccc2n(C)c1=O)c1ccccc1 | inactive | –
C[N+]1([O-])CCOCC1 | inactive | –
CCN(C=O)CC | inactive | –
CN1CCCC1=O | inactive | –
O=C1Nc2ccccc2C1=O | inactive | –
NC(=O)N[C@@H](CCC(=O)O)C(=O)O | inactive | –
CCCCCCCCCCCCCCCCCC(=O)OCC(CC)CCCC (stereo not given) | inactive | –

Structure (SMILES) | Potency | activation
C=C(C)C(=O)OCCC[Si](Cl)(Cl)Cl | inactive | –
O=C(O)CCCCCC(=O)O | inactive | –
COc1ccc(-c2coc3cc(O)cc(O)c3c2=O)cc1 | inactive | –
CCN(CC)c1ccc(C=O)c(O)c1 | inactive | –
CCCCCc1cccc(=O)o1 | inactive | –
CCCCCCCCCCCCCCCCC | inactive | –
Fc1ccccc1-c1ccccc1 | inactive | –
CCCCCCCC(=O)N(C)C | inactive | –
COc1cc(OC)nc(O[C@H](C(=O)O)C(OC)(c2ccccc2)c2ccccc2)n1 | inactive | –
CCC(C)CO (stereo not given) | inactive | –
CC(C)(C)c1ccc(C(=O)CCCCl)cc1 | inactive | –
COc1cc(/C=C/C(N)=O)cc(OC)c1OC | inactive | –
C=C(C)[C@@H]1CCC2=CC(=O)C[C@@H](C)[C@]2(C)C1 | inactive | –
CCOC(=O)NCCC[Si](OCC)(OCC)OCC | inactive | –
CC1=CC[C@@H]2C[C@H]1C2(C)C | – | -0.901% [at 15.8 µM]
O=C1Nc2ccccc2C1(c1ccc(O)cc1)c1ccc(O)cc1 | inactive | –
CC(O)C(CO)C(C)O (stereo not given) | inactive | –
CC1=CCC(=O)O1 | inactive | –
CCN1CCC[C@H]1CNC(=O)c1c(O)c(Cl)cc(Cl)c1OC | inactive | –
O=c1cccc[nH]1 | inactive | –
